Measured values published in PubChem BioAssay AID2058 (Sanford-Burnham Center for Chemical Genomics, 2009).
Among all 290,000 compounds or so, about 150 (0.052%) were called active.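 The calls were made as follows: active = inhibition of at least 50% with at least 30 cells and total cytoplasm GFP at most 10,000,000; inconclusive = under 30 cells or total GFP of 10,000,000 plus; inactive = the rest.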 What follows is part of a selection rich in actives, with near analogues and random picks from the rest. Measured potencies and affinities stand elsewhere.

Target: G-protein coupled receptor 35 (Homo sapiens) (UniProt Q9HC97)
Sequence (Q9HC97 whole entry, looked up): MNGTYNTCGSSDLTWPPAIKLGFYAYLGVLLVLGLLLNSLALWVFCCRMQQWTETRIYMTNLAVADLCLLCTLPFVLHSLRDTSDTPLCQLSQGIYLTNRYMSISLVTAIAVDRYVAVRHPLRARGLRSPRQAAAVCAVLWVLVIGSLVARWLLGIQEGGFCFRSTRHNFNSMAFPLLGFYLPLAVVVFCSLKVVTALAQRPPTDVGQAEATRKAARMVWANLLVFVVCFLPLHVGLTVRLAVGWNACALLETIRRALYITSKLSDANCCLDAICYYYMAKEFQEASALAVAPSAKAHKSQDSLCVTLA
Assay: inhibition of zaprinast-stimulated GPR35 beta-arrestin translocation – imaging, U2OS, beta-arrestin-GFP, zaprinast agonist, primary screen (AID 2058)
Details: zaprinast antagonism, at 10 µM, stronger effect = higher value

Structure (SMILES)	inhibition
COc1ccc(/C=C2\Cc3ccccc3C2=O)cc1OC	10.6% (inactive)
CC(C)COc1ccc(-c2nnc(-c3ccncc3)o2)cc1	2.8% (inactive)
O=C(CN1C(=O)S/C(=C/C=C/c2ccccc2)C1=O)Nc1ccc(C(=O)O)cc1	-12.3% (inactive)
O=[N+]([O-])c1c(-c2cn[nH]c2)n[nH]c1-c1cn[nH]c1	-2% (inactive)
CSc1ccc(-c2sc(Nc3ccccc3)n[n+]2-c2ccc(F)cc2)cc1	-7.7% (inactive)
CCC1CCCCN1S(=O)(=O)c1ccc(NC(=O)c2ccncc2)cc1 (stereo not given)	-21.5% (inactive)
CC(=O)N(c1ccccc1)C1CCCC1	-22.8% (inactive)
CCN1C=CC2=C(C#N)C(N)C(C#N)(C#N)C(c3ccccc3C(F)(F)F)C2C1 (stereo not given)	12.6% (inactive)
Cn1c(=O)[nH]c(=O)c2c1nc(Sc1nc3ccccc3s1)n2Cc1ccccc1	13.4% (inactive)
CCCC(=O)N1CCN(c2nc3c(OC)ccc(Cl)c3s2)CC1	12.2% (inactive)
O=C(NCc1nnc(SCc2ccccc2)n1-c1ccccc1)C12CC3CC(CC(C3)C1)C2	-5.7% (inactive)
CCn1c(Oc2ccc(F)cc2)nc2c1c(=O)n(C)c(=O)n2C	5.5% (inactive)
CCOC(=O)C1=C(Cc2ccc(F)cc2)C(=O)c2ccccc2C1=O	11.7% (inactive)
O=C(Nc1nc2ccc(Cl)cc2s1)c1ccc(N2CCCCC2)c([N+](=O)[O-])c1	4.2% (inactive)
CC(=O)Nc1sc(N/N=C\c2ccc(O)cc2)nc1-c1cccs1	-8.9% (inactive)
CC(C)CCN1CCNC(=O)C1CC(=O)NCCCN1CCOCC1 (stereo not given)	-0.8% (inactive)
COc1ccc(/C=c2\s/c(=C/C(=O)c3ccc(C)cc3)[nH]c2=O)cc1OC	8.2% (inactive)
N#CC(C#N)=C1C=C2C=C(N3CCOCC3)CCC2CC1 (stereo not given)	1.7% (inactive)
CC(=O)N(C1=C(O)c2ccccc2C(=O)C1=O)C1CCCCC1	-5.2% (inactive)
CCOc1ccc(/C=C/C(=O)c2ccccc2)cc1	7% (inactive)
CC(=O)N1CCc2[nH]c3ccccc3c2C1	4.9% (inactive)
CCN(CC)C(=O)c1ccc(-c2nnc(Nc3ccc(C(=O)NC)cc3)c3ccccc23)cc1	5% (inactive)
CCCOc1ccc([C@@H]2C3CN(C(=O)OCC)CC=C3C(C#N)=C(N)C2(C#N)C#N)cc1OC (stereo not given in full)	16.5% (inactive)

Structure (SMILES)	inhibition
CSc1nc2ccccc2cc1/C=C(\C#N)c1cccc(C)c1	55.3% (active)
Cc1ccc(NC(=O)COc2ccccc2C(=O)Nc2ccccc2)cc1Cl	-17.7% (inactive)
CCOC(=O)N1CCN(C(=O)C2CCN(S(=O)(=O)c3ccc(OCC)cc3)CC2)CC1	10.5% (inactive)
C[C@@H]1CC=C[C@H]2[C@H]1C(=O)N(Cc1ccccc1)[C@H]2c1ccc(F)c(-c2ccc(N(C)C)cc2)c1	17.6% (inactive)
Clc1ccc(Cn2ncc3c(N4CCCC4)ncnc32)cc1	-11.9% (inactive)
Cc1cccc(N=Cc2[nH]c3ccc(Br)c(Cl)c3c2O)c1	54% (active)
COc1ccc(N2CCN(C(=O)C(=O)c3cn(CC(=O)N4CCCCCC4)c4ccccc34)CC2)cc1	2.6% (inactive)
CC(=O)Nc1cccc(NC(=O)Cc2ccc3ccccc3c2)c1	0.8% (inactive)
c1ccc(-c2ccc(SCc3cccnc3)nn2)nc1	-18.4% (inactive)
N#Cc1cccc(NC(=O)NCCc2c[nH]c3ccccc23)c1	-5.4% (inactive)
COc1ccc(N=C2S/C(=C\c3ccc(OCC(=O)O)cc3)C(=O)N2CCc2c[nH]c3ccccc23)cc1	-10.9% (inactive)
CC(C)NCCOCCOc1ccccc1F	12.6% (inactive)
COc1ccc(OC)c(NC(=O)C2CCN(S(=O)(=O)c3cccs3)CC2)c1	4.3% (inactive)
O=C1Oc2ccccc2C(=O)/C1=C/N1CCN(c2ccccc2F)CC1	-6.9% (inactive)
CC(C)N1C(=O)S/C(=C/c2ccc(Sc3nc4ccccc4[nH]3)o2)C1=O	-6.1% (inactive)
CN(C(=O)COC(=O)c1ccccc1NC(=O)c1ccco1)C1CCS(=O)(=O)C1 (stereo not given)	29.1% (inactive)
COC(=O)c1ccc(CSc2nc(C)nc3c2c(=O)n(C)c(=O)n3C)o1	-16.8% (inactive)
Cc1ccccc1C(=O)N1CCCN(C(=O)c2ccccc2C)CC1	-12.2% (inactive)
Cc1ccc(Cn2ncc3c(N4CCN(Cc5ccc(Cl)cc5)CC4)ncnc32)cc1	11.6% (inactive)
O=C1CN(C(=O)N[C@@H](Cc2ccccc2)C(=O)N[C@@H](Cc2ccccc2)C(=O)O)c2ccccc2N1	6.4% (inactive)
CCCc1ccc(/C=C2\C(=O)c3ccccc3C(O)=C2C(=O)OCC)cc1	21.2% (inactive)
COc1cccc(NC(=O)NNC(=O)CCc2ccc(O)c(O)c2)c1	11.4% (inactive)
C=CCn1cc(/C=C/c2cc[n+](C)cc2)c2ccccc21	17.1% (inactive)

Structure (SMILES)	inhibition
O=c1ccc2cc3c4c(c2o1)CCCN4CCC3	22.1% (inactive)
O=C(CCN1C(=O)/C(=C/c2ccc3c(c2)OCO3)SC1=S)Nc1cccc(C(=O)O)c1	-7.5% (inactive)
CC(=O)n1cc(N(C(=O)CCl)c2ccc([N+](=O)[O-])cc2)c2ccccc21	-2.4% (inactive)
Cc1cc(-c2nn(-c3ccccc3F)cc2CN2CCCC(CO)C2)c(C)s1 (stereo not given)	19.6% (inactive)
NNC(=O)c1oc2nc(-c3ccco3)cc(-c3ccco3)c2c1N	92.5% (active)
CC1=CC(C)(C)N(C)C(=O)N1c1ccc(Cl)cc1	20.7% (inactive)
CC(=O)c1sc2nc(-c3cccs3)cc(C(F)(F)F)c2c1N	19.7% (inactive)
COC(=O)c1sc(NC(=O)CSc2nnc(Cn3nnc4ccccc43)n2C)nc1C	5.3% (inactive)
COc1ccc(C(=O)NCCc2nnc(SCC(=O)Nc3ccc(Br)cc3)n2C)cc1	0.4% (inactive)
O=C(Nc1ccc(S(=O)(=O)Nc2ccccc2)cc1)c1ccc(CN2CCOCC2)cc1	-0.3% (inactive)
Cc1[nH][nH]c(=O)c1N=Nc1ccc(Cl)cc1	-3.2% (inactive)
COc1ccc(/C=C2/SC(=S)N(Cc3ccccc3)C2=O)cc1O	-18.7% (inactive)
COc1cc(-c2nc(Cc3c(F)cccc3Cl)no2)cc(OC)c1OC	7.3% (inactive)
COCCNC(=O)CSc1nc2ccc(N3CCOCC3)cc2c(=O)n1CCc1ccccc1	-7.7% (inactive)
O=C(Nc1ccccn1)C1(c2ccccc2)CCCC1	3% (inactive)
CCOc1ccccc1N(C)C(=O)Cn1ncc2c([nH]c3ccc(C)cc32)c1=O	-6.9% (inactive)
O=C1CC(c2ccccc2)N1c1ccccc1 (stereo not given)	8.1% (inactive)
CCOC(=O)CN1CC23C=CC(O2)C(C(=O)NCc2ccccc2OC)C3C1=O (stereo not given)	13.9% (inactive)
CCN(CC)c1ccc2c(C)c(Cl)c(=O)oc2c1	8.4% (inactive)
O=C(NC1CCCC1)C(c1ccccn1)N(C(=O)c1csnn1)c1ccccc1 (stereo not given)	13.8% (inactive)
Cc1[nH]c2ccccc2c1/C=C/C(=O)c1ccccc1	4.5% (inactive)
Cc1ccc(N/C(N)=N/c2nc(CSc3ccccn3)cc(=O)[nH]2)c(C)c1	2.7% (inactive)
CCCN1C(=O)/C(=C/c2c(N3CCNC(=O)C3CC(=O)OCC)nc3c(C)cccn3c2=O)SC1=S (stereo not given)	33% (inactive)

Structure (SMILES)	inhibition
CC(=O)c1cccc(OCc2cc(C(=O)N3C[C@@H](C)O[C@@H](C)C3)no2)c1	4.5% (inactive)
COCCN(CC(=O)NC1CCCCC1)C(=O)/C=C/C(=O)c1ccc(OC)cc1O	15.7% (inactive)
N=C1/C(=C\c2ccc(-c3cccc(Cl)c3)o2)C(=O)N=C2SC=C(c3ccccc3)N12	-1.6% (inactive)
CCN(CC)c1ccc(/C=C(/C#N)C(=O)NC(C)C)o1	14.3% (inactive)
O=C(NCCN1CCOCC1)c1c[nH]c2ccc(S(=O)(=O)N3CCOCC3)cc2c1=O	3% (inactive)
N#C/C(=C\c1ccc(N2CCOCC2)o1)c1ccccc1	19.5% (inactive)
CC(C)(C)C(=O)C[n+]1ccccc1	-9.2% (inactive)
CCn1c(CNC(=O)c2ccc(Cl)cc2)nnc1SCC(=O)N1CCOCC1	-15.6% (inactive)
COc1cc(C#N)ccc1OCC(=O)N1CCc2ccccc2C1	10.3% (inactive)
Cc1ccc(C(=O)C(C)OC(=O)c2cc3cc([N+](=O)[O-])ccc3oc2=O)cc1 (stereo not given)	-8.8% (inactive)
O=[N+]([O-])c1c(Nc2ccc(O)cc2)cc(Cl)c2nonc12	72.1% (active)
COCc1cc(/C=N\NC(=O)Cc2ccc(Cl)cc2)ccc1OC	1.9% (inactive)
O=C(Nc1ccc(N2CCOCC2)cc1)c1ccc([N+](=O)[O-])cc1	14.4% (inactive)
CCOc1ccccc1/C=N/NC(=O)c1c(C)nc2ccc(Br)cn12	10.2% (inactive)
O=S(=O)(Nc1ccc(N=Nc2ccc(O)c3ccccc23)cc1)c1ccccc1	70.3% (active)
COc1cc(CN2CCCC(C)C2)ccc1OCc1ccccc1 (stereo not given)	9.5% (inactive)
CCN(CC)S(=O)(=O)c1ccc(Cl)c(NC(=O)c2cc(Cl)ccc2Cl)c1	7.1% (inactive)
O=C(NCc1nnc(SCc2ccc(F)cc2)n1-c1ccccc1)C12CC3CC(CC(C3)C1)C2	-5.2% (inactive)
CC(C)Cn1c(N)c(C(=O)COC(=O)/C=C/c2cccs2)c(=O)n(C)c1=O	12.1% (inactive)
Cc1nc(N2CCC(C)CC2)c2c(C)c(C(=O)Nc3ccc(C(F)(F)F)cc3)sc2n1	25.3% (inactive)
C#CCOCCOCCOCCNc1nc(N2CCN(C(=O)[C@H]([C@@H](C)CC)n3cc(CCCN=C(N)N)nn3)CC2)nc(N2CCN(C(=O)[C@H](Cc3ccc(O)cc3)n3cc(CCO)nn3)CC2)n1	-6.4% (inactive)
